Results as given in PubChem BioAssay AID504692 (The Scripps Research Institute Molecular Screening Center, 2011).
About 2,000 (0.59%) of roughly 340,000 compounds were called active. This is one part of a sample in which actives are shown more often than they occur. Cut-off read from the data, not from the text of the source: active = activation mostly above about 9.5% (no sharp cut-off); inactive = mostly below about 7.6%.

Target: 5-hydroxytryptamine receptor 5A (Homo sapiens) (UniProt P47898)
Assay: activation of human 5-HT5A receptor – cell-based, luminescence, full-deck HTS, counter-screen for OPRM1-OPRD1 heterodimer agonist project, primary screen (AID 504692);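 note: 0% = cells with vehicle only and 100% = reference agonist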
Settings: HTR5A agonist assay, at 9.3 µM, hits give high values

Sequence of 5-hydroxytryptamine receptor 5A (Homo sapiens) (P47898 whole entry, looked up): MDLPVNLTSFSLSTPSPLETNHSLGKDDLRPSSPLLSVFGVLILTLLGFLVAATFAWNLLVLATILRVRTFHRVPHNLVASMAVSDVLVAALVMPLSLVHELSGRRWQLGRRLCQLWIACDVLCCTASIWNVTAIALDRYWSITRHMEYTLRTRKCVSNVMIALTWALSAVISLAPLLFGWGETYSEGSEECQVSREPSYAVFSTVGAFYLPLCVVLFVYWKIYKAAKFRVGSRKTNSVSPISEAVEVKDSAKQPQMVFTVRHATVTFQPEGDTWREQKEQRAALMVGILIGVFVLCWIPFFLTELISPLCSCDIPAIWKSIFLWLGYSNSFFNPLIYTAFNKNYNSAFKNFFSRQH

Row | Structure (SMILES) | activation
1 | COc1ccc(-n2nc3c(N4CCC(C(=O)NCc5ccccc5)CC4)nnc(C)c3c2C)cc1 | -1.31% (inactive)
2 | CCc1cc2c(N3CCN(c4nnc(CC)s4)CC3)ncnc2s1 | 10.4% (active)
3 | O=C(CCC(=O)c1cccs1)Nc1nc2ccccc2s1 | 6.03% (inactive)
4 | NC(=O)C1(C(N)=O)OC1c1ccc(Cl)cc1Cl (stereo not given) | 3.12% (inactive)
5 | O=S(=O)(NCc1cccnc1)c1ccc(Cl)nc1 | -5.88% (inactive)
6 | CCOc1ncccc1C(=O)OCC(=O)N1c2ccccc2CC1C (stereo not given) | -1.04% (inactive)
7 | CC(C)(C)NC(=O)COC(=O)c1cc(Cl)ccc1[N+](=O)[O-] | 7.24% (inactive)
8 | CCSc1nnc(-c2cc3c(s2)-c2ccccc2CC3)o1 | -1.94% (inactive)
9 | CCOc1ccc(S(=O)(=O)NCCCn2ccnc2)cc1NC(C)=O | 2.78% (inactive)
10 | CC(C)(C)NS(=O)(=O)CC12CCC(CC1=O)C2(C)C (stereo not given) | 3.18% (inactive)
11 | COc1ccc(Br)cc1S(=O)(=O)N1CCN=C1C | 2.3% (inactive)
12 | COc1ccc(-c2ocnc2C(=O)Nc2ccc3c(c2)CCC3)cc1 | 16.5% (active)
13 | COc1cc(SC#N)ccc1N=Cc1c(C)[nH]n(-c2ccc(C)cc2)c1=O | 11.4% (active)
14 | O=C(c1ccco1)N1CCN(Cc2cccc(C(F)(F)F)c2)CC1 | 4.8% (inactive)
15 | Cc1ccc(S(=O)(=O)Nc2nc(CN3CCOCC3)nc3sc(C)c(C)c23)cc1 | 7.7% (inactive)
16 | CCSc1nc2sc3c(c2c(=O)[nH]1)CC(C)(C)OC3 | 2.29% (inactive)
17 | COc1ccccc1C(=O)NCCC(=O)NC(C)CCc1ccccc1 (stereo not given) | 5.98% (inactive)
18 | CNC(=S)N/N=C/c1ccc(OCc2ccccc2)c(Br)c1 | 14.9% (active)
19 | CC(C)(C)c1ccc(C(=O)N2CCC(C(=O)N3CCCCC3)CC2)cc1 | 5.42% (inactive)
20 | CN(Cc1ccccc1F)C(=O)C(Cc1ccccc1)NC(=O)c1ccccc1 (stereo not given) | -1.74% (inactive)

Row | Structure (SMILES) | activation
21 | CCC(=O)Nc1ccc(C(=O)Nc2cc(C)on2)cc1 | 6.16% (inactive)
22 | COc1ccc(CNC(=O)CN(Cc2ccccc2Cl)C(=O)c2csnn2)cc1 | 0.86% (inactive)
23 | CNC(=S)NNC(=O)c1sccc1OCc1ccccc1 | 6.65% (inactive)
24 | COc1cccc(-n2c(SCC(=O)NC3CCCCC3)nc3n[nH]c(C)c3c2=N)c1 | 0.63% (inactive)
25 | CCc1ccc(NC(=O)CN2C(=O)CSC2=O)cc1 | 13.7% (active)
26 | Cc1cccc(N2CCN(C(C)C(=O)N3CCc4ccccc43)CC2)c1C (stereo not given) | 7.68% (inactive)
27 | COC(=O)CSc1nnc(-c2cccnc2)o1 | 0.3% (inactive)
28 | CCOc1ccccc1NC(=O)CCS(=O)(=O)c1cccc2nsnc12 | 6.16% (inactive)
29 | CCOC(=O)CNC(=O)CSc1nnc(-c2cccc(OC)c2)n1CC | 1.82% (inactive)
30 | COc1ccc(Nc2cc(=O)oc3ccccc23)cc1 | 2.95% (inactive)
31 | O=C(CCS(=O)(=O)c1cccc2nsnc12)N1CCN(c2ccccc2F)CC1 | 5.73% (inactive)
32 | Cc1cc(C)c(S(=O)(=O)N(C)CC(=O)NCC2CCCO2)c(C)c1 (stereo not given) | 8.59% (inactive)
33 | COC(=O)c1cc(C(=O)OCC(=O)Nc2cc(C)on2)cc([N+](=O)[O-])c1 | 14.7% (active)
34 | CCN(CC(=O)Nc1ccc(S(=O)(=O)N2CCCC2)cc1)CC(=O)Nc1cccc(OC)c1 | -2.62% (inactive)
35 | COc1ccc(/C=C(\C#N)c2c[nH]c3ccccc23)cc1 | 19.6% (active)
36 | CC1CCN(S(=O)(=O)c2nnc(NC(=O)COc3ccccc3F)s2)CC1 | 18.1% (active)
37 | O=C1[C@@H]2C(Cc3ccc(O)cc3)NC3(C(=O)Nc4ccc(F)cc43)[C@@H]2C(=O)N1c1ccc(F)cc1 (stereo not given in full) | 1.44% (inactive)
38 | CC(=O)NCCC(=O)Nc1cc(S(=O)(=O)N2CCOCC2)ccc1N1CCOCC1 | -0.71% (inactive)
39 | CSCCC(NS(=O)(=O)/C=C/c1ccccc1)C(=O)N1CCC(C)CC1 (stereo not given) | -0.99% (inactive)
40 | CCNC(=S)N1CCC(c2nc3cc(C)c(C)cc3[nH]2)CC1 | 0.03% (inactive)

Row | Structure (SMILES) | activation
41 | O=C(CCl)NNc1cccc(Cl)n1 | -8.59% (inactive)
42 | COc1cc2c(cc1NC(=O)COC(=O)/C=C/c1ccccc1)oc1ccccc12 | 1.5% (inactive)
43 | CCSc1nc(O)c(C(c2cccc(OC)c2)c2c(O)nc(SCC)[nH]c2=O)c(=O)[nH]1 | 6.11% (inactive)
44 | Cc1ccc2nc(-c3ccc(NC(=O)c4cccnc4)cc3)oc2c1 | 1.12% (inactive)
45 | COCCCNC(=O)CN1CCN(Cc2ccccc2Cl)C1=O | 2.41% (inactive)
46 | Cc1cccc(C)c1NC(=O)Nc1ccccc1-n1ccnc1 | 2.52% (inactive)
47 | O=C(COc1ccc(S(=O)(=O)Nc2cccc(C(F)(F)F)c2)cc1)N1CCOCC1 | 1.4% (inactive)
48 | CCNS(=O)(=O)c1ccc(NC(=O)c2cncc(Br)c2)cc1 | 0.87% (inactive)
49 | Cc1ccc(CN2CCN(Cc3cn(C)nc3-c3ccccc3)CC2CCO)o1 (stereo not given) | -1.42% (inactive)
50 | CC(=O)c1c(C)[nH]c(C(=O)OCC(=O)NCCC(C)C)c1C | -1.47% (inactive)
51 | O=C(NCCS(=O)(=O)c1ccc(Br)cc1)c1ccccc1Cl | 0.17% (inactive)
52 | O=C(CSc1nncs1)NC1CCCc2ccccc21 (stereo not given) | -2.59% (inactive)
53 | Cc1oc2c(F)c(F)c(F)c(F)c2c1S(=O)(=O)Nc1cccc(C(F)(F)F)c1 | 16.5% (active)
54 | O=C(Nc1cccc(F)c1)[C@@H]1CCCN1 | 0.12% (inactive)
55 | Cc1ccccc1OCC(=O)Nc1nnc(S(=O)(=O)N2CCCC2)s1 | 4.03% (inactive)
56 | NC(N)=NCCCc1cn(CC(=O)N2CCNCC2)nn1 | 12.4% (active)
57 | O=C(NCc1cccs1)c1cc(-c2ccccn2)nc2ccc(Br)cc12 | 12.8% (active)
58 | CN(c1ccccc1)S(=O)(=O)c1cc(C(=O)N2CCN(c3ncccn3)CC2)ccc1Cl | 15.4% (active)
59 | CC1CCN(CC(=O)Nc2nccs2)CC1 | -1.58% (inactive)
60 | CC(OC(=O)CCc1nc(=O)c2ccccc2n1C)C(=O)NCc1ccc2c(c1)OCO2 (stereo not given) | -4.46% (inactive)
